Measured values as given in PubChem BioAssay (NCATS).
Records with an inconclusive call do not appear. The source made the active and inactive calls. Calls follow the shape of the full dose curve.

Experiments:
[1] = Primary qHTS for inhibitors of SARS-S pseudo-typed particle cell entry (AID 1479145); details: SARS-S pseudotyped particle cell entry, luciferase reporter; series mostly up to 57.1 µM; also: nearly all actives have a fitted effect of over 45% in size
[2] = Primary qHTS for Huh7 cytotoxicity: counterscreen for inhibitors of MERS-S pseudotyped particle cell entry (AID 1479147); details: cell viability read-out; series mostly up to 57.1 µM
[3] = Primary qHTS for inhibitors of MERS-S pseudo-typed particle cell entry (AID 1479149); details: MERS-S pseudotyped particle entry, luciferase; series mostly up to 57.1 µM; also: nearly all actives have a fitted effect of over 60% in size
[4] = Primary qHTS for Vero E6 cytotoxicity: counterscreen for inhibitors of SARS-S pseudo-typed particle cell entry (AID 1479150); details: cell viability; series mostly up to 57.1 µM
% is scaled to controls: 0 for no effect and ±100 for the full control effect.

CC(CC(C#N)(c1ccccc1)C(C)C)N(C)C (stereo not drawn)
inactive: Potency [1] | Potency [2] | Potency [3] | Potency [4]

NC(=O)c1ccccc1O
inactive: Potency [1] | Potency [2] | Potency [3] | Potency [4]

COc1cc2c(Nc3ccc(Br)cc3F)ncnc2cc1OCC1CCN(C)CC1
inactive: Potency [1] | Potency [2] | Potency [3] | Potency [4]

Nc1ccc(S(=O)(=O)Nc2ccc(Cl)nn2)cc1
inactive: Potency [1] | Potency [2] | Potency [3] | Potency [4]

Cc1cc(C)c(NC(=O)CN(CC(=O)O)CC(=O)O)c(C)c1Br
inactive: Potency [1] | Potency [2] | Potency [3] | Potency [4]

CC(=O)NC[C@H]1CN(c2ccc(N3CCOCC3)c(F)c2)C(=O)O1
inactive: Potency [1] | Potency [2] | Potency [3] | Potency [4]

NS(=O)(=O)c1cc2c(cc1Cl)NC(C(Cl)Cl)NS2(=O)=O (stereo not drawn)
inactive: Potency [1] | Potency [2] | Potency [3] | Potency [4]

O=P(O)(O)C(Sc1ccc(Cl)cc1)P(=O)(O)O
inactive: activity change, negative = inhibition [1] -6.9% [at 0.573 µM] | outcome [2] inactive [at 0.573 µM] | outcome [3] inactive [at 0.573 µM] | outcome [4] inactive [at 0.573 µM]

CN1C(CSCC(F)(F)F)Nc2cc(Cl)c(S(N)(=O)=O)cc2S1(=O)=O (stereo not drawn)
inactive: Potency [1] | Potency [2] | Potency [3] | Potency [4]

COC(=O)N/N=C/c1c[n+]([O-])c2ccccc2[n+]1[O-]
inactive: Potency [1] | Potency [2] | Potency [3] | Potency [4]

Cc1noc(NS(=O)(=O)c2ccc(N)cc2)c1C
inactive: Potency [1] | Potency [2] | Potency [3] | Potency [4]

O=c1[nH]c(=O)n([C@H]2C[C@H](O)[C@@H](CO)O2)cc1I
inactive: Potency [1] | Potency [2] | Potency [3] | Potency [4]
